Most compounds without a hit are left out; they make up all but 21% or so of the library.
HCV inh: blocks hepatitis C virus. Huh7.5.1 HCVcc-Cre infection, luciferase reporter, 44 h. Potency, µM (titrated, usually from 41.8 µM), without a hit: top-dose activity change, negative = inhibition, usual class: inhibitors. actives 3.4% (n = 340,000). AID 651820; also: potency is read from the fitted curve at half-maximal effect; % is scaled to controls: 0 for no effect and ±100 for the full control effect
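Luciferase read-out (15 sec integration) after a 15 min room-temperature substrate step quantifies HCVcc-Cre infection. Cells, 1,000 per well, had compound added 4 h post-plating, then virus at ~0.5 moi, and were cultured 44 h.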
AMA1-RON2 inh: disrupts binding of P. falciparum AMA1 to RON2; AlphaScreen AMA1-biotinylated RON2 peptide binding; Potency, µM (doses to about 58.2 µM), for inactives: at the top dose activity change, negative = inhibition, hits mostly inhibitors; actives 0.2% (n = 360,000); AID 720542;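 also: potency is read from the fitted curve at half-maximal effect; 0% = vehicle wells and -100% = peptide control; nearly all actives have a fitted effect of over 45% in size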
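AMA1 (3D7) with his tag at 25 nM final met compounds first, then biotinylated RON2 peptide at 25 nM; detection used donor plus acceptor beads, 10 µg/mL apiece, read by AlphaScreen after 30 min at room temperature.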
Shiga inhibitor: inhibitors of Shiga toxin in Vero cells | Vero cells, Shiga toxin protein synthesis inhibition reporter | AID 2315 | inhibition, % at 38.7 µM | actives 9.2% (n = 290,000); in the data active = inhibition mostly above about 28%, no sharp cut-off; inactive = mostly below about 43%; also: 0% is about no effect
Cycloheximide cs: counter-screen hit for Shiga toxin inhibitors, cycloheximide; cell reporter, cycloheximide protein synthesis inhibition counterscreen; max response, %; actives 12% (n = 300,000); AID 2314; in the data active = max response mostly above about 13%, no sharp cut-off; inactive = mostly below about 14%; also: read at 38.3 µM for the half of the compounds with a filed dose; 0% is about no effect
Pf growth 48h: inhibits P. falciparum growth in the first generation, 48 h. P. falciparum luciferase growth in erythrocytes, 48 h. Potency, µM (series often up to 28.7 µM), without a hit: at the top dose activity change, negative = inhibition, usual class: inhibitors. actives 5.9% (n = 310,000). AID 504832; also: potency is read from the fitted curve at half-maximal effect; % is scaled to controls: 0 for no effect and ±100 for the full control effect
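A one-generation exposure of luciferase-tagged malaria parasites in RPMI 1640/Albumax erythrocyte culture, 37 C and 5% CO2. Inhibition is inferred from decreased luminescence after adding detection reagent.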
Pf growth 96h: P. falciparum growth inhibition at 96 hour, primary screen for plastid delayed-death inhibitors | actives 6.9% (n = 320,000) | P. falciparum luciferase reporter growth, 96 h | Potency, µM (series often up to 28.7 µM), inactives show at the highest dose activity change, negative = inhibition, most hits filed as inhibitors; also: potency is read from the fitted curve at half-maximal effect; % is scaled to controls: 0 for no effect and ±100 for the full control effect
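Plates of compound plus infected erythrocytes (2% hematocrit, 0.05% parasitemia final) incubate 96 hours, 37 C, 5% CO2. Detection reagent added; reduced luminescence from the parasites' luciferase reporter flags inhibition.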
An asterisk follows results filed as active; u = inconclusive; x = no result shown; [ ] = another dose, or the depositor's remark. Unless noted, calls follow the shape of the dose curve; as a rule, active = well fitted curve in the direction sought with a large enough effect; inconclusive = small, poorly fitted or top-dose-only effect, or another doubt; inactive = no such curve, though single readings can be large; an effect the other way counts as inactive or inconclusive.

SMILES	HCV inh	AMA1-RON2 inh	Shiga inhibitor	Cycloheximide cs	Pf growth 48h	Pf growth 96h
CCCCOc1ccc2ccccc2c1C=O	-10.7%	43.8%	67.7	31.6*	-1.5%	38.8%
CCc1cc(=O)oc2c3c(cc(OCC(=O)NCCCOC)c12)OC(C)(C)CC3	u	-0.4%	3.8	-3.2	0.0%	0.0%
CC(C)Cn1c(N)c(C(=O)CSc2nnc(-c3ccco3)n2C)c(=O)n(C)c1=O	15.7%	45.9%	x	x	5.22µM*	1.31µM*
CCOC(=O)c1ccccc1NC(=O)CSc1nnc(Cc2cccn2C)n1-c1ccc(F)cc1	15.6%	-1.4%	24.1	-2.8	u	58.5%
CC(C)C[C@@H](CN)NC(=O)c1nc[nH]c1C(=O)N[C@@H](CC(=O)O)C(=O)CNC[C@H](C)NC(=O)c1nc[nH]c1C(=O)N[C@@H](CC(=O)O)C(=O)O	11.1%	16.0%	x	x	x	x
CNC(=S)N/N=C/c1ccc(OCC(=O)Nc2c(C)cc(C)cc2C)c(OC)c1	-13.1%	38.9%	-14.1	-1.8	13.1µM*	u
COc1ccc(CCn2c(O)c(C=Nc3ccc(F)cc3)c(=O)[nH]c2=O)cc1OC	-6.2%	3.4%	18.9	-1.6	-3.6%	11.6%
Clc1ccc2nc(-c3ccc4c(c3)OCO4)cn2c1	u	-2.4%	76.3*	34.8*	219.7%	217.4%
COc1ccccc1-c1ccc2c(c1)C(C)(Cc1ccc(F)c(Cl)c1)C(=O)N2 (configuration not stated)	x	41.5%	x	x	x	x
COc1cc(SC)ccc1C(=O)Nc1ccc(C)cc1	u	-0.4%	69.4*	35.7*	-8.7%	u
COc1cc(Cl)c(C)cc1NC(=O)CN(C)Cc1cccc(OC)c1OC	10µM*	13.6%	15.6	-5.3	u	-36.7%
Cc1cccc(NC(=O)CC23CC4CC(C2)CC(n2nnc(C)n2)(C4)C3)c1	-10.9%	4.4%	-11.0	-3.9	u	13.1µM*
COc1ccc(C2=NCCn3nc4cc(OC)ccc4c32)cc1	-14.0%	12.1%	x	x	14.7%	0.0%
CC1CCCN(C(=O)CSc2nc3ccccc3o2)C1 (configuration not stated)	1.3%	-4.3%	60.6*	21.0	56.2%	u
CCc1cc(CNC(=O)CCc2nnc(Cc3cccc(C)c3)o2)on1	24.3%	-2.0%	70.8*	7.6	40.5%	27.9%
COCCN(C(C)=O)c1nnc(-c2cnccn2)s1	3.4%	-11.2%	-10.6	3.6	28.2%	2.33µM*
COc1ccc(S(=O)(=O)Nc2ccc3c(c2)C(=O)N([C@H](C)CO)C[C@H](C)[C@@H](CN(C)C(=O)Nc2ccc(C(F)(F)F)cc2)OCCCC[C@H](C)O3)cc1	x	-3.6%	x	x	x	x
CNCCOc1ccccc1-c1ccccc1	-15.0%	-18.0%	-5.9	18.6	x	-14.7%
COc1ccc(Nc2nc(N3CCCCC3)nc(N3CCCCC3)n2)c(OC)c1	12.6%	-7.4%	41.3	-3.3	14.3%	-8.4%
COC(=O)c1cnc(SCC(=O)c2ccccc2)n1C	-9.0%	-10.5%	100.4*	43.3*	153.8%	345.9%
COc1ccc(CN2CCCC(C(=O)Nc3cccc(-n4cnnn4)c3)C2)c(C)c1C (configuration not stated)	u	-11.9%	-5.3	-0.5	u	u
Cc1cc(S(=O)(=O)N2CCCC2)ccc1OCC(=O)NCc1ccccn1	6.1%	9.1%	-4.2	-10.2	-11.1%	-1.4%
CC(=O)Oc1ccc(N2C(=O)C3C(C2=O)C(C(=O)c2ccc(Cl)cc2)N2CCCC32)cc1 (configuration not stated)	-25.6%	-6.7%	5.8	28.7*	-59.2%	0.1%
CCCN1C(=O)/C(=C/c2c(N3CCNC(=O)C3CC(=O)OC)nc3c(C)cccn3c2=O)SC1=S (configuration not stated)	x	x	-3.4	0.5	u	u
COc1ccc(CN2CCC2(C)C(=O)Nc2cnc3ccccc3c2)c2ccccc12 (configuration not stated)	x	-21.1%	x	x	x	x
SMILES	HCV inh	AMA1-RON2 inh	Shiga inhibitor	Cycloheximide cs	Pf growth 48h	Pf growth 96h
CC(C)(CO)CNC(=O)CCc1nnc(-c2ccc(-c3ccccc3)cc2)o1	-8.4%	0.2%	60.1*	24.9*	0.0%	u
Cc1cc(C(=O)CSc2ccc(Cl)cc2)cc(C)c1OC(=S)N(C)C	10µM*	-8.5%	89.8*	35.6*	x	u
O=C(CCC(=O)c1cccs1)OCc1nc2ccccc2s1	11.2%	8.3%	3.2	3.0	14.5%	10.0%
COc1ccc(CCN(C)c2ncnc3sccc23)cc1OC	10µM*	0.0%	-12.0	-2.5	-5.3%	4.1%
COc1ccc(-c2nnc(SCC(=O)N(C)C3CCS(=O)(=O)C3)n2CC(C)C)cc1 (configuration not stated)	x	6.8%	x	x	x	x
Cc1ccc2c(c1)C1(C=CC(=O)C=C1)CC(=O)N2C	x	x	-5.5	16.2	x	x
C/C(=N/N1CCN(Cc2cccc3ccccc23)CC1)c1ccco1	-4.6%	u	17.0*	10.9	0.7%	1.7%
Cc1ncc(CN2CCCC(C(=O)Nc3ccc(-c4cccc(F)c4)cc3)C2)n1C (configuration not stated)	3.55µM*	-14.2%	14.4	10.0	14.7µM*	2.6%
Cc1cccc(Oc2ccc(NC(=O)C3=CC=CN4CCS(=O)(=O)N=C34)cc2)c1	9.6%	-6.8%	x	x	u	11.7µM*
C#Cc1cccc(Nc2nc(NCc3ccccc3)nc3ccsc23)c1	x	-16.6%	x	x	x	x
C(=C\c1nc(-c2cccnc2)no1)/c1ccccc1	-19.9%	22.0%	12.7	7.9	-12.6%	29.0%
O/N=C\c1cnc(N2CCN(c3ccccc3)CC2)s1	-1.3%	-9.5%	67.6*	42.1*	66.2%	116.9%
CCn1cc(C(=O)OCc2ccccc2)c(=O)c2ccc(C)nc21	u	-2.5%	-1.5	1.5	u	-25.8%
CC1CCN(Cc2c(C(=O)N/N=C/c3cc(Cl)ccc3O)nnn2-c2nonc2N)CC1	10µM*	70.9%	-0.6	-5.4	u	3.2%
CC(C)NC(=O)c1onc(CSc2ccc(F)cc2)c1C(=O)NC(C)C	-21.3%	4.4%	x	x	4.65µM*	9.28µM*
O=[N+]([O-])c1ccc(N2CCN(c3ccccc3O)CC2)cc1	6.6%	-3.2%	-2.5	-1.0	28.1%	21.0%
COC(=O)c1ccc(NC(=O)c2ccc(F)cc2)o1	5.2%	-1.1%	35.5	4.6	74.3%	8.6%
CC(C)NC(=O)C1(C)CN(S(C)(=O)=O)CC(=O)N1Cc1ccco1 (configuration not stated)	x	2.3%	x	x	x	x

Screening data deposited in PubChem by National Center for Advancing Translational Sciences (NCATS).
